D1 antag: antagonists of human D1 dopamine receptor. P21728. HEK293 TREx D1 cells, calcium flux, dopamine EC80; active compounds read low. activity change, negative = inhibition, % at 10 µM. actives 3.2% (n = 360,000); in the data active means activity change below about -30%
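Tetracycline-induced HEK293 T-REx cells with force-coupled D1 receptor were loaded with a no-wash calcium dye. Compound was added after a 10 s baseline and read kinetically for 180 s; EC80 dopamine was then added and calcium flux followed another 180 s.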
GALK inhibitor: inhibitors of human galactokinase; P51570; Purified GALK, Kinase-Glo residual ATP luminescence; Potency, µM (top dose mostly 57.5 µM), most hits filed as inhibitors; actives 0.007% (n = 270,000)
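Compounds were pin-transferred into ATP buffer (35 uM final), then GALK plus galactose (5 nM, 100 uM final) was added. After 1 h at room temperature, Kinase-Glo Plus was added and luminescence read after 10 min.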
USP2a inh: USP2a (human) protease inhibition; USP2 core, Ub-CHOP2 coupled fluorogenic reporter, 485/531; Potency, µM (series often up to 38.3 µM), usual class: inhibitors; actives 0.01% (n = 330,000); AID 463254
Target sequence (O75604 whole entry, looked up): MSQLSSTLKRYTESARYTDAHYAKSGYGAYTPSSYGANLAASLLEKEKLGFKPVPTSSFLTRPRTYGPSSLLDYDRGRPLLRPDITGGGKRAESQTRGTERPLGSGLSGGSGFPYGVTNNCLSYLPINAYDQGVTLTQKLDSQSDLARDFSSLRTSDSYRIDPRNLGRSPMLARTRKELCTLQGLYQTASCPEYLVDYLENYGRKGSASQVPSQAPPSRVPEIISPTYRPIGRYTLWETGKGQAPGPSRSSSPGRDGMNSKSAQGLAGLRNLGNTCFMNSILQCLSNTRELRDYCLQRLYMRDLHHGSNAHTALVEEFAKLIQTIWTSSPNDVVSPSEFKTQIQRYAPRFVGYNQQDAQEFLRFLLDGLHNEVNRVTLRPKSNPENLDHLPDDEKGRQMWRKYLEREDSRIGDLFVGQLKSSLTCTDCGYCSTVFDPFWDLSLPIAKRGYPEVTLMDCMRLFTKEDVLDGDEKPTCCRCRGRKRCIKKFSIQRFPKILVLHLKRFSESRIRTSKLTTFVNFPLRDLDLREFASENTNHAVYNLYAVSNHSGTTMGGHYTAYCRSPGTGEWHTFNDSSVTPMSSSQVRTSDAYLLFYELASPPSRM
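Deubiquitinase activity read as fluorescence (485/531 nm) after Ub-CHOP2 cleavage activates the enterokinase reporter on its substrate; USP2 core 10nM, Ub-CHOP2 and substrate 25nM each, 30min compound preincubation then 60min RT; data normalized to NEM, curves fitted.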
Eya2 phos inh: blocks the phosphatase activity of human Eya2; O00167; recombinant Eya2, OMFP fluorescence dephosphorylation (OMFP is methylfluorescein phosphate); Potency, µM (top dose mostly 76.9 µM), usual class: inhibitors; actives 0.006% (n = 330,000); AID 488837
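Eya2 (0.2 uM) preincubated 10 min at ambient with compound, then OMFP substrate added at 50 uM; 10 min reaction in 50 mM HEPES pH 7.5, 50 mM NaCl, 5 uM MgCl2, 0.05% BSA, 1 mM DTT. Fluorescence read at Ex 485/Em 525 nm.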
D1 PAM: human D1 dopamine receptor positive modulation. P21728. HEK293 TREx D1 cells, calcium flux, dopamine EC20 potentiation. potentiation, % at 10 µM. actives 0.036% (n = 360,000); in the data active means potentiation above about 30%
D1 agonist: human D1 receptor agonism; actives 1% (n = 360,000); P21728; activation, % at 2 µM; AID 504660; HEK293 T-REx D1 cells, calcium flux, agonist mode; in the data active means activation above about 30%
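Agonism was scored from calcium flux recorded over 180 s (1 read/s) after pintool compound addition, following a 10-cycle baseline. Cells were inducible force-coupled HEK293 TREx D1, plated overnight at 30 C and loaded with no-wash calcium dye.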
Large screens that a line does not name were inactive. Rows were chosen to be rich in hits. Some 3.9% of all compounds tested hit in one or more screens of this group. Unless noted, the call rests on the fitted dose curve; in most records, active means well fitted inhibition curve with a large enough effect; inconclusive means small, poorly fitted or top-dose-only effect, or effect the other way; inactive means flat fitted curve, though single readings scatter.

C[C@@H](C(=O)Nc1ccc2c(c1)OCCO2)n1nnc2ccccc2c1=O	none
Cc1noc(C)c1CN(C(=S)NC(C)C)c1ccccc1	D1 antag -32
COc1ccc2[nH]c(C)c(CCNS(=O)(=O)c3cc(F)ccc3OC)c2c1	none (no result: GALK inhibitor, USP2a inh, Eya2 phos inh)
CC(C)C(=O)NNC(=O)CSc1ncnc2c1cnn2-c1ccccc1Cl	none
O=C(Nc1ccc(F)cc1)c1oc2ccccc2c1NC(=O)C1CCCCC1	none (no result: GALK inhibitor, USP2a inh, Eya2 phos inh)
CCOc1ccc(NC(=O)c2ccc(F)c(S(=O)(=O)N(CC)Cc3ccccc3)c2)cc1	none (no result: GALK inhibitor, USP2a inh, Eya2 phos inh)
CC(Oc1ccc(Br)cc1Cl)C(=O)Nc1ccncc1 (stereo not drawn)	D1 antag -34.5
Cc1ccc(N2CCN(C(=O)C3CCC(CNS(=O)(=O)c4ccc(Br)s4)CC3)CC2C)cc1 (stereo not drawn)	none (no result: GALK inhibitor, USP2a inh, Eya2 phos inh)
O=c1ccc2cc(S(=O)(=O)NCc3ccc(Cl)cc3)ccc2[nH]1	none (no result: GALK inhibitor, USP2a inh, Eya2 phos inh)
COC(=O)C1=C(N)Oc2cc(C)n(C)c(=O)c2C1c1ccc(Cl)c(Cl)c1 (stereo not drawn)	D1 antag -33
O=C1CC(c2nnc(Cc3ccccc3Cl)o2)CN1c1ccccc1 (stereo not drawn)	none (no result: GALK inhibitor, USP2a inh, Eya2 phos inh)
OC(CNCCNc1ncccc1C(F)(F)F)Cn1ccc2ccccc21 (stereo not drawn)	D1 antag -35.9
Cc1cc(C)n(Cc2ccccc2Cl)n1	D1 antag -47
Cc1ccccc1NC(=O)CSc1nc(-c2cccs2)nc2cc(=O)[nH]n12	D1 antag -37 (no result: GALK inhibitor)
COCCn1c(SC(C)C(=O)NCC2CCCO2)nc2scc(-c3ccc(F)cc3)c2c1=O (stereo not drawn)	D1 antag -42 (no result: GALK inhibitor)
CCOC(=O)C1(Cc2ccc(Cl)cc2)CCN(C(=O)C2CCCO2)CC1 (stereo not drawn)	none
CC(=O)Nc1cccc(C(=O)/C=C/c2ccco2)c1	none
O=C(OCc1nnc(-c2ccc(Cl)cc2)o1)C12CC3CC(CC(O)(C3)C1)C2	D1 antag -75
OCCN1CCN(CC(O)COc2ccc(C34CC5CC(CC(C5)C3)C4)cc2)CC1 (stereo not drawn)	D1 antag -42, D1 agonist 63
COc1ccc(C2NC(=O)NC(C)=C2[N+](=O)[O-])cc1 (stereo not drawn)	none
CCOC(=O)c1cccc(NC(=O)c2cc3sccc3n2C)c1	D1 antag -32
CCCNC(=S)N1CCC(C(=O)c2ccc3c(c2)OCCO3)CC1	D1 antag -34
COc1ccc(-c2nc(N3CCN(S(=O)(=O)c4ccc(C)cc4)CC3)c3ccccc3n2)cc1	none (no result: GALK inhibitor, USP2a inh, Eya2 phos inh)
Cc1ccc(/C=N/NC(=O)Cc2ccc(O)cc2)s1	D1 antag -33
CCOC(=O)Nc1ccc2nc(Sc3ccc(Cl)cc3)sc2c1	D1 antag -33.8
COc1ccc(CC(=O)NCc2cccs2)cc1OC	none
O=C(CSc1ncc(S(=O)(=O)c2ccc(Cl)cc2)c(=O)[nH]1)Nc1cccc(C(F)(F)F)c1	D1 antag -31.6 (no result: GALK inhibitor, USP2a inh, Eya2 phos inh)
Cn1nnnc1Sc1ncnc2scc(-c3ccccc3F)c12	none (no result: GALK inhibitor, USP2a inh, Eya2 phos inh)
CCOc1cccc(Nc2nn(-c3ccc(OC(F)(F)F)cc3)nc2C(C)=O)c1	none (no result: GALK inhibitor, USP2a inh, Eya2 phos inh)
O=c1oc2c3c4c(cc2c(C(F)(F)F)c1CCN1CCOCC1)CCCN4CCC3	D1 agonist 178
CCC(=O)NC(c1ccc([N+](=O)[O-])cc1)c1c(O)ccc2ccccc12 (stereo not drawn)	D1 antag -37
COc1ccc(N2CCN(C(=O)c3cn(C4CCCCC4)c(=O)c4c3c3ccccc3n4C)CC2)cc1	none (no result: GALK inhibitor, USP2a inh, Eya2 phos inh)
O=c1cc(O)sc2ccccc12	D1 agonist 40
CCC(=O)N1CCc2cc(S(=O)(=O)NCCC(=O)Nc3ccc(C)cc3)ccc21	none (no result: GALK inhibitor, USP2a inh, Eya2 phos inh)
Cn1nnnc1SCCCNCc1ccc(-c2cccc(Cl)c2)o1	D1 antag -57, D1 agonist 100 (no result: GALK inhibitor, USP2a inh, Eya2 phos inh)

Source: PubChem (National Center for Advancing Translational Sciences (NCATS))
